Screening results from PubChem BioAssay.
Sampled rows, rich in hits. Any-hit rate of the full collection: about 4.6%.
SKKanGAS inh: SKKanGAS growth inhibition | S. pyogenes SKKanGAS, kanamycin growth, BacTiter-Glo, 6 h | inhibition, % at 7.5 µM | 300,000 compounds, 1.3% hits | AID 1662;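 active = mean replicate score, as percent of positive control median, at least 50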;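 also: strain carries kanamycin resistance gene driven by streptokinase promoter and grows in 40 µg/ml kanamycin; loss of luminescence reflects streptokinase promoter inhibition or plain growth inhibition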
NALP3 yeast inh: blocks the NALP3 inflammasome reconstituted in yeast. inhibition, % at 10 µM. Yeast reconstituted NLRP3/ASC/caspase-1, beta-gal luminescence, 24 h. 330,000 compounds, 0.39% hits;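 active = inhibition of 50% or more; inactive = inhibition below 50%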
tim10-1 inh: inhibits growth of tim10-1 mutant yeast; S. cerevisiae tim10-1 ts strain growth, BacTiter-Glo, 24 h; 330,000 compounds, 2.2% hits; inhibition, % at 20 µM;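 active = inhibition of at least 40%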;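 also: mutant grown at 25 °C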
TIM10 inh: TIM10 yeast growth inhibition; 330,000 compounds, 1.4% hits; inhibition, % at 10 µM; S. cerevisiae TIM10 strain growth, BacTiter-Glo luminescence, 24 h; AID 463195;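 active = inhibition of 40% or more at the single tested concentration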;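 also: wild-type TIM10 isogenic control strain grown at permissive 25 °C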
tim23-1 inh: growth inhibitors of tim23-1 mutant yeast; S. cerevisiae tim23-1 growth, BacTiter-Glo luminescence, 24 h; inhibition, % at 20 µM; 330,000 compounds, 1.3% hits;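 active = growth inhibition of the mutant yeast at or above 50%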;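 also: temperature-sensitive mutant grown at 25 °C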
Numbers stand for hits; . = inactive; / = not tested or not shown.

SMILES	SKKanGAS inh	NALP3 yeast inh	tim10-1 inh	TIM10 inh	tim23-1 inh
c1ccc(Nc2nc3ccccc3[nH]2)nc1	62	.	.	.	.
Cc1cccc(C)c1OCCCCc1c(C)n[nH]c1C	.	.	.	.	.
C/C(=N\NC(=O)CNC(=O)c1ccccc1F)c1ccco1	.	.	.	.	.
O=C(CSc1cccc[n+]1[O-])Nc1ccccc1C(F)(F)F	/	.	.	.	.
Oc1cccc2ccc(/C=C/c3ccccc3Cl)nc12	99	.	.	.	.
Cc1cc(Cl)n2nc(C)c(-c3ccc(Cl)cc3)c2n1	/	.	.	.	.
N#Cc1cc([N+](=O)[O-])ccc1NC(=O)COC(=O)C1CCC(=O)N1 (configuration not stated)	/	.	.	.	.
O=C(Nc1nc(-c2ccccn2)cs1)c1ccco1	59	.	.	.	.
OCCN(CCO)c1ccc(C(c2ccc(Cl)cc2)c2ccc(N(CCO)CCO)cc2Cl)c(Cl)c1	93.5	.	.	.	.
O=C(NNC(=S)NC(=O)c1ccccc1[N+](=O)[O-])c1ccccc1[N+](=O)[O-]	.	.	.	.	.
O=C(c1cccs1)N1N=C(c2ccccc2)CC1c1ccccc1 (configuration not stated)	57	.	.	.	.
COc1cnc(-c2ccccc2)nc1Oc1ccc(C(C)(C)C)cc1	93	.	.	.	.
COc1ccc(C(=O)NNC(=S)NC(=O)c2ccc(OC)cc2)cc1	94	.	.	.	.
Cc1ccc(NC(=S)Nc2ccc(C(C)C)cc2)cc1S(=O)(=O)N1CCCCCC1	55.5	.	.	.	.
CCS(=O)(=O)N1Cc2ccccc2CC1C(=O)Nc1nnc(SCc2ccc(F)cc2)s1 (configuration not stated)	54	.	.	.	.
COCCNc1c(-c2ccc(OC)cc2)nc2ccc(Cl)cn12	.	.	.	.	.
O=S(=O)(c1ccccc1F)N1CCc2ccccc2C1	.	.	.	.	.
CC(C)[N+]1=C2C=CC=CC=C2SC12C([N+](=O)[O-])=CC(=[N+]([O-])[O-])C=C2[N+](=O)[O-] (configuration not stated)	.	.	.	.	.
Cc1nc(N)sc1-c1csc(N(C)c2ccc(O)cc2)n1	64	.	.	.	.
CCOc1ccc2nc(N3C(=O)/C(=C/c4ccccc4)NC3=S)sc2c1	100	.	.	.	.
O=C(O)c1ccc(/C=C/c2ccc3cccc(O)c3n2)cc1	.	.	.	.	.
COc1cccc(/C=N/NC(=O)c2cc3c(OC)ccc(OC)c3[nH]2)c1O	106.5	.	.	.	.
Cc1ccc(-c2nc(CS(=O)CC(=O)NCCN3CCCCC3C)c(C)o2)cc1 (configuration not stated)	.	.	.	.	.
O=C(/C=C/c1c(Cl)cccc1Cl)N1CCOCC1	.	.	.	.	.
CCOC(=O)C1=C(N)c2ccccc2CC1C1CCCC1 (configuration not stated)	55.3	.	.	.	.
SMILES	SKKanGAS inh	NALP3 yeast inh	tim10-1 inh	TIM10 inh	tim23-1 inh
O=C1C(NS(=O)(=O)c2cccs2)=C(N2CCN(c3cccc(C(F)(F)F)c3)CC2)C(=O)c2ccccc21	54.5	.	.	.	.
COc1ccc(CNC(=O)Cc2csc(NC(=O)Nc3ccccc3OC)n2)cc1	55	.	.	.	.
Cc1cccc(N2CCN(C3CCCCC3NS(=O)(=O)c3ccccc3)CC2C)c1 (configuration not stated)	.	.	.	.	.
CC(C)[C@H](NC(=O)c1ccc(C(C)(C)C)cc1)C(=O)N1CCN(Cc2ccc3c(c2)OCO3)CC1	/	.	.	.	.
CCCCN(C(=O)Cc1coc2cc(C)c(C)cc12)c1c(N)n(Cc2ccccc2)c(=O)[nH]c1=O	.	.	.	.	.
C=CCn1c(O)c(N=NC(=S)Nc2cccc(OC)c2)c2ccccc21	87	.	.	.	.
O=[N+]([O-])c1cccc(/C=C/c2ccc3cccc(O)c3n2)c1	84	.	.	.	.
CSc1nc(N2CCOCC2)nc2ccc(C)cc12	.	.	.	.	.
COc1ccc(Oc2nc(-c3cccnc3)nc3ccccc23)cc1	.	.	.	.	.
O=C(COc1ccc2ccccc2c1)Nc1ccccc1C(=O)O	.	.	.	.	.
